# Reference: PubChem BioAssay (NCATS)
# Records with an inconclusive call do not appear. A call without a number means that no potency is given here. Activity calls are given as the source filed them. The call rests on the fitted dose curve; in most records, active means well fitted curve in the direction sought with a large enough effect; inconclusive means small, poorly fitted or top-dose-only effect, or another doubt; inactive means no such curve, though single readings can be large; an effect the other way counts as inactive or inconclusive. Bridge positions count the residues as written; N and C are the ends. Square brackets hold non-standard residues; d marks the D form. Side chains are listed from the residue outwards. Peptide text beside a SMILES is read from it. * marks the point of attachment. Phg(4-OMe) = COc1ccc([C@H](N)C(=O)O)cc1; d(aIle) = CC[C@H](C)[C@@H](N)C(=O)O; d(aThr) = C[C@@H](O)[C@@H](N)C(=O)O; NMeF = CN[C@@H](Cc1ccccc1)C(=O)O; Isobutyryl = CC(C)C(=O)*
# What was measured:
# [1] = test system: Zika virus NS2B-NS3 protease (linked construct); assay: Primary screen NINDS Rhodamine qHTS for Zika virus inhibitors (AID 1347160); further: nearly all actives have a fitted effect of over 55% in size; further: potency means the concentration at half of the fitted maximal effect
# Procedure, shortened: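 Purified NS2B-NS3 protease with the NS2B hydrophilic domain joined by a flexible linker (25 nM) in 10 mM Tris-HCl pH 8.0, 0.01% Tween 20, preincubated 15 min at RT with compound; Rhodamine110 peptide substrate 1.5 µM; fluorescence change over 15 min; 4-parameter Hill fit.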
# [2] = OV-SAHO Cancer Cell Toxicity qHTS against the NCATS CANVASS Library (AID 1347348); further: nearly all actives have a fitted effect of over 55% in size; further: potency means the concentration at half of the fitted maximal effect
# Procedure, shortened: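 Cells were seeded at 1000 per well, allowed 4 h at 37 degrees C/5% CO2, then pin-treated with an 11-point compound series. After 72 h, viability was read as CellTiter-Glo luminescence following 15min at room temperature.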
# [3] = A2780 Cisplatin Sensitive Ovarian Cancer Cell Toxicity qHTS against the NCATS CANVASS Library (AID 1347353); further: nearly all actives have a fitted effect of over 60% in size; further: potency means the concentration at half of the fitted maximal effect
# Procedure, shortened: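 A2780 cells, 750/well, settled 4 h at 37 °C, then treated with an 11-point compound series for 72 h. Viability was read as ATPLite luminescence after 10 min at room temperature, with bortezomib as control.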
# [4] = qHTS for Activators of p53 Stress Response Pathway screened against the NCATS CANVASS Library (AID 1347388); further: potency means the concentration at half of the fitted maximal effect
# Procedure, shortened: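 Beta-lactamase reporter driven by p53 response elements in HCT-116 cells, read as the 460 nm/530 nm emission ratio after CCF4 loading, following 16 h of exposure to an 11-point series. Cell viability was measured in the same wells by CellTiter-Glo luminescence.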
# [5] = qHTS assay for small molecule disruptors of mitochondrial membrane potential screened against the NCATS CANVASS Library (AID 1347389); further: nearly all actives have a fitted effect of over 60% in size; further: potency means the concentration at half of the fitted maximal effect
# Procedure, shortened: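 HepG2 cells (2,000/well) plated overnight, then exposed to compounds in 11-point qHTS series for 1 h at 37C before 30 min Mito-MPS dye; depolarization read as fall in red aggregate (590 nm) to green monomer (535 nm) fluorescence.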
# [6] = Vero-766 cells viability qHTS against the NCATS CANVASS Library: Counterscreen for Zika virus inhibition assay (AID 1347394); further: nearly all actives have a fitted effect of over 60% in size; further: potency means the concentration at half of the fitted maximal effect
# Procedure, shortened: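 Vero 766 cells (1000/well), without Zika virus, were exposed to compounds for 72 h at 37C. Viability was measured by CellTiter Glo luminescence. Media-only wells served as 100% inhibition.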
# [7] = Viability qHTS for inhibitors of the SERCaMP assay screened against the NCATS CANVASS Library (AID 1347400); further: nearly all actives have a fitted effect of over 70% in size; further: potency means the concentration at half of the fitted maximal effect
# Procedure, shortened: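 SH-SY5Y-GLuc SERCaMP MJH297-derived cells, 1000/well, plated 4 h, then exposed to compounds in an 11-point qHTS series for 48 h at 37C. Viability read as CellTiter-Glo luminescence.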
# [8] = qHTS for Antimalaria activity screened against the NCATS CANVASS Library (AID 1347380); further: nearly all actives have a fitted effect of over 40% in size; further: potency means the concentration at half of the fitted maximal effect
# Procedure, shortened: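 Red blood cells infected with P. falciparum Dd2 (2.5% hematocrit final, 0.3% parasitemia) were exposed to compounds in an 11-point qHTS series for 72 hr at 37C under 5% O2 and 5% CO2. Lysis buffer with SYBR Green was then added for 18 hr, and fluorescence was read at 485/535 nm.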
# [9] = qHTS for activators of Nrf2/ARE signaling pathway screened against the NCATS CANVASS Library (AID 1347391); further: nearly all actives have a fitted effect of over 60% in size; further: potency means the concentration at half of the fitted maximal effect
# Procedure, shortened: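 ARE-bla HepG2 beta-lactamase reporter cells exposed to compounds for 16 h at 37C; CCF4 substrate 2 h, fluorescence at ex 405 nm, em 460/530 nm. Viability by CellTiter-Glo luminescence.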
# [10] = target: Cytochrome P450 3A4 (Homo sapiens) (UniProt P08684); assay: qHTS Assay for Activators of Cytochrome P450 3A4 (AID 885); further: nearly all actives have a fitted effect of over 65% in size
# Procedure, shortened: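 Human CYP3A4 (20 nM) with Luciferin-PPXE at 25 uM (its KM) in 200 mM KPO4; 10 min compound preincubation, then NADPH regeneration and 60 min reaction at RT. Luciferin read by luminescence; normalized to 57 uM ketoconazole full inhibition.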
# [11] = Confirmation and Secondary Assay for Modulators of Hemoglobin Beta Chain Splicing at IVS2 654 locus (AID 910);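 further: HeLa cells stably carrying EGFP split by mutant beta-globin IVS2-654 intron; per-well total GFP intensity by laser scanning cytometry after 2-day treatment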
# Procedure, shortened: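 Readout: per-well total peak green fluorescence (488 nm ex, 500–520 nm em) from objects 5–250 µm, reflecting correct splicing of an EGFP-654 reporter. Compounds were applied for 2 days at 37 °C to overnight-plated HeLa EGFP-654 cells; controls were DMSO and 500 nM IVS2-654 PNA.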
# [12] = Confirmation and Secondary Assay for Modulators of Hemoglobin Beta Chain Splicing at IVS2 705 locus (AID 930);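 further: HeLa cells stably expressing the EGFP-705 splicing reporter; series mostly up to about 46 µM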
# Procedure, shortened: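 HeLa cells stably carrying EGFP interrupted by mutant beta-globin IVS2-705 intron (CMV-driven) were seeded at 500 cells/well, treated next day with compound for 2 days at 37C; corrected splicing restores EGFP, read as total peak GFP intensity per well.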
# [13] = Confirmatory screen NINDS Rhodamine qHTS for Zika virus inhibitors (AID 1347161)
# Procedure, shortened: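 Enzyme (25 nM, linked NS2B-NS3) was preincubated 15 min with compound in 10 mM Tris-HCl pH 8.0, 0.01% Tween 20. Rhodamine110 substrate (1.5 microM) was then added and fluorescence read at start and after 15 min.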
# [14] = test system: Zika virus NS2B-NS3 protease (linked); assay: 384 well plate NINDS AMC confirmatory qHTS for Zika virus inhibitors (AID 1347163); further: potency means the concentration at half of the fitted maximal effect; nearly all actives have a fitted effect of over 50% in size
# Procedure, shortened: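 Linked NS2B-NS3 protease (final 5 nM, 30 nM or 60 nM) was preincubated with compounds (final up to 1 mM) for ~15 minutes. Ac-VKTGKR-AMC substrate (final 30 microM) then reacted for 25 minutes at room temperature in the dark. Fluorescence (ex 355/em 460 nm) was normalized to no-enzyme and no-inhibitor controls.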
# [15] = test system: Zika virus NS2B-NS3 protease (linked construct); assay: 384 well plate NINDS Rhodamine confirmatory qHTS for Zika virus inhibitors (AID 1347164);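 further: fluorescence from protease cleavage of Ac-LKRR-rhodamine 110 substrate; potency means the concentration at half of the fitted maximal effect; nearly all actives have a fitted effect of over 65% in size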
# Procedure, shortened: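 Linked NS2B-NS3 protease (final 5, 30 or 60 nM) preincubated ~15 minutes with compounds, then 10 microM Ac-LKRR-Rhodamine 110 added. Fluorescence (485/538 nm) read after 25 minutes at room temperature, normalized to no-enzyme and no-inhibitor controls.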
# Cytochrome P450 3A4 (Homo sapiens), sequence (P08684 whole entry, looked up): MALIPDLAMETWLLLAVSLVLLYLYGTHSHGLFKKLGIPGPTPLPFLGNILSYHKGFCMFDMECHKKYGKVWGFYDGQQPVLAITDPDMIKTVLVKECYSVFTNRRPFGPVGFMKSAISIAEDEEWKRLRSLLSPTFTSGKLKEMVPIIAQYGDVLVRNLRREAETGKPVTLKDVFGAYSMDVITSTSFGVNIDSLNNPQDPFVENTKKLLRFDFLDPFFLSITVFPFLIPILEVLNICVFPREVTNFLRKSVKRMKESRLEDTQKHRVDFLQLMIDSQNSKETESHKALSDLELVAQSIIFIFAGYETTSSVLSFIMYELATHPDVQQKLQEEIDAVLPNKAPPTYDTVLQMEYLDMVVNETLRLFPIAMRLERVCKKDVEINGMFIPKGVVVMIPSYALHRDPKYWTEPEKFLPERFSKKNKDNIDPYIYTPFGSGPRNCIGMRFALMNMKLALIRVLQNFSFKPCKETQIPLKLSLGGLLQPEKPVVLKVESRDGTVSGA
structure (smiles),measurement,setting,value
COC12OC1(C13OC1(OC)C(=O)c1cc4cc(C)oc(=O)c4c(O)c1C3O)C(O)c1c(cc3cc(C)oc(=O)c3c1O)C2=O (configuration not stated),Potency,[1],3.11 µM (active)
same,Potency,[2],inactive
same,Potency,[3],inactive
same,Potency,[4],inactive
same,Potency,[5],inactive
same,Potency,[6],23.4 µM (active)
same,Potency,[7],inactive
C=C[C@@]1(C)CC[C@@H]([C@H](C)C(=O)/C=C/C(C)(C)O)O1,Potency,[1],55.3 µM (active)
same,Potency,[8],inactive
same,Potency,[4],inactive
same,Potency,[5],inactive
same,Potency,[9],13.2 µM (active)
same,Potency,[6],inactive
C=C1CC[C@@H](Br)C(C)(C)[C@]12CC=C(C)C(=O)C2,Potency,[1],inactive
same,Potency,[8],inactive
same,Potency,[4],inactive
same,Potency,[6],inactive
same,Potency,[7],inactive
CC(C)[C@]12CC[C@@]3(C)[C@H](C)CC[C@H](O)[C@@]3(CC1)c1cc3c(cc12)[nH]c1ccccc13,Potency,[1],27.7 µM (active)
O[C@H]1c2ccccc2-c2c3c(cc4c2[C@@H]1NCC4)OCO3,Potency,[1],49.3 µM (active)
same,Potency,[2],inactive
same,Potency,[4],13.2 µM (active)
same,Potency,[6],20.9 µM (active)
CCC(=O)N[C@@H](C[C@H](C)C(Cl)(Cl)Cl)C(=O)N1C(=O)C=C(OC)[C@@H]1CC(C)C,Potency,[1],inactive
same,Potency,[8],inactive
same,Potency,[5],inactive
same,Potency,[7],inactive
Cc1occ2c1C(=O)c1c(cc(O)c(O)c1O)C2=O,Potency,[1],13.9 µM (active)
same,Potency,[4],11.7 µM (active)
same,Potency,[5],7.41 µM (active)
COc1cc2c(c(O)c1O)C(=O)c1c(coc1C)C2=O,Potency,[1],3.11 µM (active)
same,Potency,[8],10.6 µM (active)
same,Potency,[7],15.2 µM (active)
CC(=O)O[C@H]1c2ccccc2-c2c3c(cc4c2[C@@H]1N(C(C)=O)CC4)OCO3,Potency,[1],55.3 µM (active)
same,Potency,[8],inactive
same,Potency,[5],inactive
same,Potency,[9],8.31 µM (active)
COc1cc2c(cc1OC)[C@@H](c1ccc3c(c1)OCO3)C(C)C(C)C2=O (some centres not stated),Potency,[1],inactive
same,Potency,[8],inactive
same,Potency,[5],inactive
same,Potency,[6],inactive
same,Potency,[7],inactive
CC(C)=CCC[C@]12c3cc4c(cc3CC[C@@]1(C)[C@H](C)CC[C@@H]2O)[nH]c1ccccc14,Potency,[1],24.7 µM (active)
same,Potency,[5],20.9 µM (active)
same,Potency,[9],inactive
CC[C@H](C)[C@H]1NC(=O)[C@@H](NC(=O)C(C)C)[C@@H](C)OC(=O)[C@H](COC(=O)CNC(C)=O)NC(=O)[C@@H]([C@@H](C)O)NC(=O)[C@H](Cc2ccccc2)N(C)C(=O)[C@H](c2ccc(OC)cc2)NC1=O (Isobutyryl-T[d(aIle)][Phg(4-OMe)][NMeF][d(aThr)]S([Gly-Ac]); ester 1-C),Potency,[1],inactive
same,Potency,[2],inactive
same,Potency,[3],inactive
same,Potency,[8],inactive
same,Potency,[4],inactive
same,Potency,[5],inactive
same,Potency,[6],inactive
same,Potency,[7],inactive
COc1cc(/C=C/C(=O)OC[C@@H](Cc2ccc(O)c(OC)c2)[C@@H](COC(=O)/C=C/c2ccc(O)c(OC)c2)Cc2ccc(O)c(OC)c2)ccc1O,Potency,[1],31.1 µM (active)
same,Potency,[2],23.6 µM (active)
same,Potency,[3],9.35 µM (active)
same,Potency,[8],0.265 µM (active)
same,Potency,[4],inactive
same,Potency,[5],7.41 µM (active)
same,Potency,[9],inactive
C[C@]12CCC[C@](C)(C(=O)O)[C@@H]1CC[C@@]1(C)c3cocc3CC[C@H]21,Potency,[1],15.6 µM (active)
same,Potency,[3],inactive
same,Potency,[5],inactive
same,Potency,[7],inactive
C=C[C@](Cl)(CBr)CCC=C(C)C,Potency,[1],inactive
same,Potency,[3],20.9 µM (active)
same,Potency,[8],inactive
same,Potency,[4],inactive
same,Potency,[5],inactive
O=C1CC2OCC=C3CN4C5CC3C2[C@@H]2N1c1ccccc1[C@]52C[C@@H]4C1=C[C@H]2C3CC4N(CC[C@@]45c4ccccc4N(C1=O)[C@@H]25)C/C3=C/CO (some centres not stated),Potency,[1],inactive
same,Potency,[8],2.36 µM (active)
same,Potency,[6],inactive
C/C1=C/[C@@H](C)[C@H](O)[C@@H](O)/C=C/CC/C=C/C(=O)O[C@@H]1[C@H](C)C(=O)CCCC1CC(=O)NC(=O)C1,Potency,[1],inactive
same,Potency,[2],inactive
same,Potency,[3],inactive
same,Potency,[8],inactive
same,Potency,[4],inactive
same,Potency,[7],inactive
CC(C)=CCc1c2c(c3occ(-c4ccc(O)c(O)c4)c(=O)c3c1O)C=CC(C)(C)O2,Potency,[10],inactive
same,outcome,[11],inactive
same,outcome,[12],inactive
same,Potency,[13],12.4 µM (active)
same,Potency,[14],7.08 µM (active)
same,Potency,[15],7.94 µM (active)
C[C@@]12CCC[C@@](C)(C(=O)O)[C@H]1C[C@@H](O)[C@@]13C[C@@H](CC[C@@H]21)[C@](C)(O)C3,Potency,[2],inactive
same,Potency,[3],inactive
same,Potency,[8],inactive
same,Potency,[9],inactive
same,Potency,[6],inactive
same,Potency,[7],inactive
C/C(=C\[C@H](C)C(=O)CCCC1CC(=O)NC(=O)C1)[C@@H]1OC(=O)/C=C/CC/C=C/[C@H](O)[C@@H](O)[C@@H]1C,Potency,[1],49.3 µM (active)
same,Potency,[3],0.372 µM (active)
same,Potency,[8],5.29 µM (active)
same,Potency,[4],inactive
same,Potency,[5],inactive
same,Potency,[6],inactive
same,Potency,[7],3.81 µM (active)
Cc1cc(O)cc2c1C(=O)c1c(O)cc(O)cc1C2=O,Potency,[2],inactive
same,Potency,[3],inactive
same,Potency,[4],inactive
same,Potency,[9],inactive
same,Potency,[7],inactive
